These results are taken from paper PMC4081100, “A DNA-binding-site landscape and regulatory network analysis for NAC transcription factors in Arabidopsis thaliana”.

Experiment in all cases: universal protein binding microarray (PBM); transcription factors of Arabidopsis thaliana; high values mean tight binding
What all share (settings): protein: recombinant; tags: GST; chain copies: 2; dsDNA, one strand shown

Assay [1] addresses T1, GST-ANAC092(1-176) (Arabidopsis thaliana, UniProt Q9FKA0 1-176).
T1 sequence: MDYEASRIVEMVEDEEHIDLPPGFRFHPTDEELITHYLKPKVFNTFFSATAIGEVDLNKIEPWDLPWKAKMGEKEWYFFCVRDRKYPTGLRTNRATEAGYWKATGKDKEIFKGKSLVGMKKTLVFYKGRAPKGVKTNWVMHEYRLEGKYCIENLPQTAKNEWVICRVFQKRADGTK
In short, it runs like this: (§1)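 Binding is expressed as the normalised enrichment score (E-score). Proteins carrying a GST tag, whether NAC-domain, full-length or DNA-binding-domain forms, were induced in cells, and zinc acetate was added for zinc-finger proteins. After purification on glutathione–Sepharose 4B and quantification by A280 or anti-GST western blot, each was applied in duplicate at 200 to 500 nM final to custom all-10-mer Agilent 4 × 180K arrays made double-stranded by primer extension. Gapped and ungapped 8-mers were scored.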

Assay [2] concerns the target T2, GST-ANAC019 NAC domain (Arabidopsis thaliana, UniProt Q9C932 14-162).
T2 sequence: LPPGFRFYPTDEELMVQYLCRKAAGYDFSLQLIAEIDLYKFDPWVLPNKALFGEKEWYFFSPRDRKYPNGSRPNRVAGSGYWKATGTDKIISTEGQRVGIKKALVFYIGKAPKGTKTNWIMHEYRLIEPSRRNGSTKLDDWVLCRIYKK
In short, it runs like this:
as §1

For assay [3], the target named is T3, GST-ANAC055(1-171) (Arabidopsis thaliana, UniProt Q9LDY8 1-171).
T3 sequence: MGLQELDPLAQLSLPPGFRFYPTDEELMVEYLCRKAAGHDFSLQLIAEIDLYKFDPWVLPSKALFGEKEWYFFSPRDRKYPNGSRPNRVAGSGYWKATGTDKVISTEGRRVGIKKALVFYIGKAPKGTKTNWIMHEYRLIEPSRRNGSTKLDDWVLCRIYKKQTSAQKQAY
The procedure, abridged: as §1

Assay [4] addresses T4, GST-ATAF1 NAC domain (Arabidopsis thaliana, UniProt Q39013 7-158).
T4 sequence: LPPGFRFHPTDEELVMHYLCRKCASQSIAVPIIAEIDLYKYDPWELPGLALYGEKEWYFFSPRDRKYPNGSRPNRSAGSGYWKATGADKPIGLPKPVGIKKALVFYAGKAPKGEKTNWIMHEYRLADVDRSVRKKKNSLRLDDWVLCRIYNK
In short, it runs like this: as §1

The target of assay [5] is T5, GST-ANAC092(1-285) full length (Arabidopsis thaliana, UniProt Q9FKA0 1-285).
T5 sequence: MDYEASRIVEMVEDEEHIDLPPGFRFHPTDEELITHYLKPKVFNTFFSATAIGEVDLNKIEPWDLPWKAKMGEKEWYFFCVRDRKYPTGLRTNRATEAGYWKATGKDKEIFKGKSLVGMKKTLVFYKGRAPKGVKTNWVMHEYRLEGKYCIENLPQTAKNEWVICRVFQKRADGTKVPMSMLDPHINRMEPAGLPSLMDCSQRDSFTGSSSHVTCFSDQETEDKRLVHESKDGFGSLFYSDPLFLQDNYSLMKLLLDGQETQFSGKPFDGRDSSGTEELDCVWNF
In short, it runs like this:
as §1

For assay [6], the target named is T6, GST-NAP(1-166) (Arabidopsis thaliana, UniProt O49255 1-166).
T6 sequence: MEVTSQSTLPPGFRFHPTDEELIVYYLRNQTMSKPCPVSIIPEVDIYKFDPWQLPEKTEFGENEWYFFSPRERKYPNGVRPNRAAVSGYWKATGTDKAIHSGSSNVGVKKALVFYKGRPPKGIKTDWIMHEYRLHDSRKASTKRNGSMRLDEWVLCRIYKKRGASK
The procedure, abridged:
as §1

For assay [7], the target named is T7, GST-NST2(1-184) (Arabidopsis thaliana, UniProt Q9M274 1-184).
T7 sequence: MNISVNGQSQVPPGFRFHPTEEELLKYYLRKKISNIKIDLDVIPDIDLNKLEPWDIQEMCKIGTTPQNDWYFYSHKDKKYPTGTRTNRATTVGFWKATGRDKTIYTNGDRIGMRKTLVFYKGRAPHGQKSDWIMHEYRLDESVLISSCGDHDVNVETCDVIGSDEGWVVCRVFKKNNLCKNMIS
In short, it runs like this: as §1

In assay [8] the target is T8, GST-SND1(1-203) (Arabidopsis thaliana, UniProt Q9LPI7 1-203).
T8 sequence: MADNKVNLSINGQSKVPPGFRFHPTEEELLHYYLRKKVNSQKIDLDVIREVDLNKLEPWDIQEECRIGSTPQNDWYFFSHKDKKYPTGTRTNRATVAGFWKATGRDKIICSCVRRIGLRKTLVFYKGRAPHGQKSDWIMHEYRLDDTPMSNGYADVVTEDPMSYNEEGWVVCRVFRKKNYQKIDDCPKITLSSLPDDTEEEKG
In short, it runs like this:
as §1

For assay [9], the target named is T9, GST-VND3 NAC domain (Arabidopsis thaliana, UniProt Q9FH59 12-162).
T9 sequence: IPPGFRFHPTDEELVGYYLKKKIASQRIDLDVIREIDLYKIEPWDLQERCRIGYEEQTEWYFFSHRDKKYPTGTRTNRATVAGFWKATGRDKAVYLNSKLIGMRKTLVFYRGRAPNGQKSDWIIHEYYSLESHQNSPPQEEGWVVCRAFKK
In short, it runs like this: as §1

Assay [10] concerns the target T10, GST-VND7 NAC domain (Arabidopsis thaliana, UniProt Q9C8W9 9-158).
T10 sequence: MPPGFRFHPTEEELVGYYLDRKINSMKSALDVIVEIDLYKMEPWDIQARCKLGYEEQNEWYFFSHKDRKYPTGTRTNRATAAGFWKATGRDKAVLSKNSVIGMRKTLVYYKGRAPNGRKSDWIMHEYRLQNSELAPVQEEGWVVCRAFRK
The procedure, abridged:
as §1

The target in assay [11] is T11, GST-NTL8 NAC domain (Arabidopsis thaliana, UniProt Q9XIN7 14-156).
T11 sequence: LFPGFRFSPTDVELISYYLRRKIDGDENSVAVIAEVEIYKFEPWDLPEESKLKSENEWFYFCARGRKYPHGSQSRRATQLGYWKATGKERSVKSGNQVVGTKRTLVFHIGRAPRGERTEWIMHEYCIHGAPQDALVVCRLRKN
The procedure, abridged: as §1

Take TGCGTGAA: the binding signal in assay [1] is 0.325 E-score; in assay [2], 0.327 E-score; in [3], 0.258 E-score; in [4], 0.234 E-score; in [5], 0.414 E-score; in assay [6], 0.189 E-score. For the same sequence, the binding signal in assay [7] is 0.198 E-score; in assay [8], 0.338 E-score; in assay [9], 0.281 E-score; in assay [10], 0.263 E-score.

In the case of AACGTACG, the binding signal came to 0.297 E-score in assay [1]; 0.122 E-score in assay [2]; 0.207 E-score in assay [3]; 0.326 E-score in assay [4]; 0.403 E-score in assay [5]; 0.212 E-score in [6]. The binding signal amounted to 0.184 E-score in assay [7], 0.326 E-score in [8], 0.308 E-score in assay [9] and 0.209 E-score in assay [10].

For the sequence ATGCCGTA, the binding signal was 0.373 E-score in assay [1]; 0.395 E-score in assay [2]; 0.355 E-score in assay [3]; 0.385 E-score in assay [4]; 0.41 E-score in [5]; 0.36 E-score in assay [6]. Further, the binding signal in [7] is 0.117 E-score; in assay [11] it was 0.0526 E-score; in assay [8], 0.307 E-score; in assay [9], 0.412 E-score; in [10], 0.432 E-score.

For TACGGCAA, the binding signal in [1] stood at 0.409 E-score; in assay [2] it was 0.409 E-score; in assay [3], 0.363 E-score; in [4] it was 0.381 E-score; in assay [5] it was 0.422 E-score; in assay [6] it was 0.362 E-score. Besides, the binding signal in [7] worked out at 0.212 E-score; in assay [11] it was 0.192 E-score; in [8] it was 0.381 E-score; in assay [9], 0.417 E-score; in assay [10], 0.419 E-score.

As for ATACGTTA, the binding signal was found to be 0.443 E-score in assay [1]; 0.074 E-score in assay [2]; 0.139 E-score in [3]; 0.273 E-score in [4]; 0.451 E-score in assay [5]; 0.169 E-score in assay [6]. Moreover, the binding signal in assay [7] turned out to be 0.214 E-score; in [8], 0.433 E-score; in [9], 0.274 E-score; in assay [10] it was 0.146 E-score.

With ATACGGAA, the binding signal was found to be 0.33 E-score in assay [1]; 0.436 E-score in assay [2]; 0.394 E-score in assay [3]; 0.332 E-score in assay [4]; 0.399 E-score in [5]; 0.372 E-score in [6]. Besides, the binding signal in [7] was determined as 0.223 E-score; in [11] it was 0.0989 E-score; in assay [8], 0.219 E-score; in [9], 0.371 E-score; in [10], 0.38 E-score.

For the sequence CGTACGCA, the binding signal is 0.392 E-score in assay [1]; 0.359 E-score in assay [2]; 0.328 E-score in assay [3]; 0.291 E-score in assay [4]; 0.433 E-score in [5]; 0.365 E-score in [6]. The binding signal in assay [7] came to 0.24 E-score; in [11] it was 0.0905 E-score; in [8] it was 0.32 E-score; in [9], 0.378 E-score; in assay [10] it was 0.341 E-score.
